The supplement of paper PMC10849652
About 7,900 targets were measured; listed, in parts, are those with a hit and a random draw of the rest. About 0.6% of all pairs of compound and target were hits.

Columns and labels:
Test in all cases: log2 fold change, soluble protein after heating vs DMSO (PISA); higher = thermal stabilisation; K562 cells, 10 uM, 30 min; active = over 0.2 and 3.5 SD of the protein, either way, in both replicates (recomputed)
[1] = compound: Cc1ccc(NC(=O)c2ccc(CN3CC[C@H](N(C)C)C3)c(C(F)(F)F)c2)cc1Nc1nccc(-c2cncnc2)n1 [bafetinib]
Outline: (§1)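 Quantification of soluble protein used TMTpro 16plex LC-MS/MS, with channel sums equalised. Samples were the supernatant after 21,000xg for 90 min of pooled aliquots from K562 cells (2×10^6 cells/mL) treated with 10 μM compound for 30 min, heated for 3 min over 48°C-58°C, and extracted in PBS with 0.5% NP-40 at 4°C. Values, from duplicates, describe thermal stability against control samples on a log2 fold-change scale.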

[2] = compound: Cc1cccc(CC(=O)N2CCc3c2ccc(-c2cn(C)c4ncnc(N)c24)c3F)n1
Outline: as §1

[3] = compound: Cc1cn(-c2cc(NC(=O)c3ccc(C)c(Nc4nccc(-c5cccnc5)n4)c3)cc(C(F)(F)F)c2)cn1 [nilotinib]
Outline: as §1

[4] = compound: Cc1nc(Nc2n[nH]c3c2CN(C(=O)N[C@H](CN(C)C)c2ccccc2)C3(C)C)c2sccc2n1
Outline: as §1

[5] = compound: Cc1nc(Nc2ncc(C(=O)Nc3c(C)cccc3Cl)s2)cc(N2CCN(CCO)CC2)n1 [dasatinib]
Outline: as §1

[6] = compound: Cc1ncc(-c2ccnc(Nc3ccc(S(C)(=O)=O)cc3)n2)n1C(C)C
Outline: as §1

[7] = compound: Cn1cc(-c2ccc3c(c2)CCN3C(=O)Cc2cccc(C(F)(F)F)c2)c2c(N)ncnc21
Outline: as §1

[8] = compound: Cn1cc(-c2ccc3nnc(C(F)(F)c4ccc5ncccc5c4)n3n2)cn1
Outline: as §1

[9] = compound: Cn1cncc1[C@@](N)(c1ccc(Cl)cc1)c1ccc2c(c1)c(-c1cccc(Cl)c1)cc(=O)n2C [tipifarnib]
Outline: as §1

[10] = compound: FC(F)(F)c1ccc(/C=C/c2nc(COc3ccc(CCCCn4ccnn4)cc3)co2)cc1 [mubritinib]
Outline: as §1

[11] = compound: NC(=O)Nc1cc(-c2cccc(F)c2)sc1C(=O)N[C@H]1CCCNC1
Outline: as §1

[12] = compound: NC(=O)c1cnc(N[C@@H]2CCCC[C@@H]2N)nc1Nc1cccc(-n2nccn2)c1
Outline: as §1

[13] = compound: NC1(c2ccc(-c3nc4ccn5c(=O)[nH]nc5c4cc3-c3ccccc3)cc2)CCC1
Outline: as §1

[14] = compound: NCC(=O)Nc1ccc(-n2nc(C(F)(F)F)cc2-c2ccc3c(ccc4ccccc43)c2)cc1
Outline: as §1

[15] = compound: Nc1ccccc1NC(=O)c1ccc(CNC(=O)OCc2cccnc2)cc1 [entinostat]
Outline: as §1

[16] = compound: O=C(CCCCCCC(=O)Nc1ccccc1)NO [vorinostat]
Outline: as §1

[17] = compound: O=C(CCCCCCNC(=O)c1cnc(N(c2ccccc2)c2ccccc2Cl)nc1)NO [citarinostat]
Outline: as §1

[18] = compound: O=C(O)c1ccc2c(c1)nc(Nc1cccc(Cl)c1)c1ccncc12 [silmitasertib]
Outline: as §1

[19] = compound: O=C1NC(=O)C(c2cnc3ccccn23)=C1c1cn2c3c(cc(F)cc13)CN(C(=O)N1CCCCC1)CC2
Outline: as §1

[20] = compound: c1cc(OCCN2CCCCC2)cc(-c2n[nH]c3ccc(-c4nnc[nH]4)cc23)c1
Outline: as §1

Measured: log2 fold change

CELF2 isoform 3 (UniProt O95319)
Chain of UniProt O95319 (O95319 whole entry, looked up): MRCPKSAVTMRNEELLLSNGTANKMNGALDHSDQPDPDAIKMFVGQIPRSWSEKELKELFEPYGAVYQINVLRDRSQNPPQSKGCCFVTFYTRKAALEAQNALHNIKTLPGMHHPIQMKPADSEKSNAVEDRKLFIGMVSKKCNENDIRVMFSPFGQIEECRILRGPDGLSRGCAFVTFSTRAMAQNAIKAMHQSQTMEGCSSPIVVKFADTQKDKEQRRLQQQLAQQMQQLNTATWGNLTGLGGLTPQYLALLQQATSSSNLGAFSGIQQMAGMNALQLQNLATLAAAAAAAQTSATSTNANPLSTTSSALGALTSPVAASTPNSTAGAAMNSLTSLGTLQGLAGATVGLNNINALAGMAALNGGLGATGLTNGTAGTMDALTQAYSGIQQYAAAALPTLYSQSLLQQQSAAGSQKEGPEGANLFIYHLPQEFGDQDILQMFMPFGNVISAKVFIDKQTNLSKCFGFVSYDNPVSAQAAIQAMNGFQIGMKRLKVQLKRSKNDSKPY
inactive: [1] 0.014 | [2] -0.005 | [3] -0.001 | [4] 0.013 | [5] -0.005 | [6] 0.079 | [7] -0.022 | [8] -0.059 | [9] -0.062 | [10] -0.006 | [11] -0.047 | [12] 0.009 | [13] 0.017 | [14] -0.017 | [15] -0.048 | [16] -0.044 | [17] 0 | [18] 0.051 | [19] 0.102 | [20] -0.021

CASC3 (UniProt O15234)
inactive: [1] -0.064 | [2] -0.069 | [3] -0.064 | [5] 0.031 | [7] -0.079 | [8] -0.069 | [9] 0.004 | [10] 0.084 | [11] 0.015 | [12] 0.238 | [13] -0.01 | [14] 0.001 | [15] -0.039 | [16] -0.072 | [17] 0 | [18] 0.054 | [19] 0.24 | [20] -0.133
active: [4] 0.481 | [6] 0.511

CLSPN (UniProt Q9HAW4)
Chain of UniProt Q9HAW4 (Q9HAW4 whole entry, looked up): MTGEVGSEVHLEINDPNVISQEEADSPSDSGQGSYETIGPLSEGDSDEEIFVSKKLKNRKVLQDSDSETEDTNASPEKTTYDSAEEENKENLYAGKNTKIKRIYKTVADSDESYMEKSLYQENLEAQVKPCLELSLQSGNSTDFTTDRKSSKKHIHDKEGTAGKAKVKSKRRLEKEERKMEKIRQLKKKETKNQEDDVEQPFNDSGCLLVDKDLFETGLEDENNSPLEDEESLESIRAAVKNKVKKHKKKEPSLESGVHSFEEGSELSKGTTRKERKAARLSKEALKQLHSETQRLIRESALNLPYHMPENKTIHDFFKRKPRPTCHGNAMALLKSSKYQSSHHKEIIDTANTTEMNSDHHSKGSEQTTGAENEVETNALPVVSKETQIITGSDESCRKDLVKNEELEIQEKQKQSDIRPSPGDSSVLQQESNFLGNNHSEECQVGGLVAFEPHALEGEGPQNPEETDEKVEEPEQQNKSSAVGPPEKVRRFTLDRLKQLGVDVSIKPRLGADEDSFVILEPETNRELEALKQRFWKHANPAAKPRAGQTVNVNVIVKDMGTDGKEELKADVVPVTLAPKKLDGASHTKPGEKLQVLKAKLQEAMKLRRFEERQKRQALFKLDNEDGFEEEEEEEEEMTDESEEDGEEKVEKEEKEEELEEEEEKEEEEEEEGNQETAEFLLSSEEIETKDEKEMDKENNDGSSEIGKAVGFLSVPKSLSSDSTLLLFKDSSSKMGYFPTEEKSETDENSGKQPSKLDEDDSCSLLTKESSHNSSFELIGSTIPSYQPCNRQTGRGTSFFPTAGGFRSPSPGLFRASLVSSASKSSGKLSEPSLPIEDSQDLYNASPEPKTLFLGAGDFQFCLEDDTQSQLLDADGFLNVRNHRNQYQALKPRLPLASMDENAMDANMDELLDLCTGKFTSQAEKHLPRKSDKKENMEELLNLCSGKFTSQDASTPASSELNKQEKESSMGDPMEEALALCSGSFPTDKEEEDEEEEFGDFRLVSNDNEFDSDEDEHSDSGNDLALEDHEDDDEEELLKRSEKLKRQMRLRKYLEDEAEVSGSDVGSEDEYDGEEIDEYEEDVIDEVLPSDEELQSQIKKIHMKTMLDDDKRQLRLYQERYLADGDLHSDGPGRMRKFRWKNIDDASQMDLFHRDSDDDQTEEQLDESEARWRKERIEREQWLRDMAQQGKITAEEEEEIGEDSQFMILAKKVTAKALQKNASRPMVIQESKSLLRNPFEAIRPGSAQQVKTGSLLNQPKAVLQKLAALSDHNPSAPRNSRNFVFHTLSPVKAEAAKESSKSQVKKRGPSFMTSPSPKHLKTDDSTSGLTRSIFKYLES
inactive: [1] -0.071 | [2] -0.035 | [3] 0.018 | [4] -0.011 | [5] 0.094 | [6] -0.123 | [7] -0.021 | [8] -0.03 | [9] 0.045 | [10] 0.053 | [11] -0.015 | [12] -0.009 | [13] -0.003 | [14] -0.013 | [15] -0.048 | [16] -0.028 | [17] 0.026 | [18] 0.053 | [19] -0.062 | [20] -0.086

CASTOR2 (UniProt A6NHX0)
inactive: [1] -0.063 | [2] 0.019 | [3] 0.011 | [4] 0.02 | [5] -0.024 | [6] -0.039 | [7] -0.019 | [8] -0.032 | [9] -0.311 | [10] -0.032 | [11] 0.076 | [12] 0.113 | [13] -0.034 | [14] 0.06 | [15] -0.072 | [16] 0.056 | [17] 0.04 | [18] -0.03 | [19] -0.005 | [20] 0.076

CALB1 (UniProt P05937)
inactive: [1] -0.076 | [2] -0.018 | [3] -0.018 | [4] 0.025 | [5] 0.014 | [6] -0.015 | [7] 0.013 | [8] 0.046 | [9] 0 | [10] 0.01 | [11] -0.029 | [12] -0.014 | [13] -0.161 | [14] -0.041 | [15] 0.022 | [16] -0.027 | [17] 0.062 | [18] 0.006 | [19] 0.016 | [20] -0.035

CDK13 (UniProt Q14004)
inactive: [1] 0.092 | [2] -0.018 | [3] -0.024 | [4] -0.149 | [5] -0.089 | [6] -0.108 | [7] -0.028 | [8] -0.098 | [9] 0.069 | [10] 0.023 | [11] -0.032 | [12] -0.007 | [13] -0.063 | [14] 0.042 | [15] 0 | [16] 0.018 | [17] 0.013 | [18] -0.018 | [19] 0.035 | [20] -0.196

CPD (UniProt O75976)
inactive: [1] -0.07 | [2] 0.01 | [3] -0.007 | [4] -0.033 | [5] 0.026 | [6] -0.029 | [7] -0.029 | [8] 0.026 | [9] 0.055 | [10] -0.009 | [11] 0.002 | [12] 0.032 | [13] -0.101 | [14] -0.008 | [15] 0.016 | [16] 0.019 | [17] 0.018 | [18] 0.032 | [19] -0.034 | [20] -0.111

CNTN4 (UniProt Q8IWV2)
inactive: [1] -0.109 | [2] 0.008 | [3] 0.06 | [4] 0.01 | [5] 0.003 | [6] -0.13 | [7] 0.131 | [8] 0.032 | [9] -0.097 | [10] 0.224 | [11] 0.016 | [12] -0.056 | [13] 0.614 | [14] -0.085 | [15] -0.106 | [16] 0.017 | [17] 0.141 | [18] -0.197 | [19] -0.18 | [20] 0.088

CBX5 (UniProt P45973)
Chain of UniProt P45973 (P45973 whole entry, looked up): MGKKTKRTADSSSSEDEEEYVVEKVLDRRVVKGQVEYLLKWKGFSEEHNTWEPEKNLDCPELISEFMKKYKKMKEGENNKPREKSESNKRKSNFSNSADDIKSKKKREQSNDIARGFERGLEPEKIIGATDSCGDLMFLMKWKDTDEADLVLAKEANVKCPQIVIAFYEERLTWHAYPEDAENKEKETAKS
inactive: [1] -0.019 | [2] 0.01 | [3] 0.002 | [4] -0.138 | [5] -0.069 | [6] -0.064 | [7] -0.01 | [8] -0.02 | [9] -0.048 | [10] 0.062 | [11] -0.066 | [12] -0.027 | [13] -0.025 | [14] -0.106 | [15] 0.025 | [16] 0.113 | [17] 0.041 | [18] -0.016 | [19] -0.073 | [20] -0.021

CCAR1 (UniProt Q8IX12)
inactive: [1] 0.036 | [2] 0.036 | [3] -0.055 | [4] -0.033 | [5] -0.112 | [6] -0.095 | [7] 0.079 | [8] 0.019 | [9] -0.091 | [10] 0.122 | [11] 0 | [12] -0.068 | [13] -0.198 | [14] -0.035 | [15] 0.021 | [16] 0.067 | [17] 0.018 | [18] -0.049 | [19] -0.043 | [20] -0.016

CAMSAP1 isoform 3 (UniProt Q5T5Y3)
Chain of UniProt Q5T5Y3 (Q5T5Y3 whole entry, looked up): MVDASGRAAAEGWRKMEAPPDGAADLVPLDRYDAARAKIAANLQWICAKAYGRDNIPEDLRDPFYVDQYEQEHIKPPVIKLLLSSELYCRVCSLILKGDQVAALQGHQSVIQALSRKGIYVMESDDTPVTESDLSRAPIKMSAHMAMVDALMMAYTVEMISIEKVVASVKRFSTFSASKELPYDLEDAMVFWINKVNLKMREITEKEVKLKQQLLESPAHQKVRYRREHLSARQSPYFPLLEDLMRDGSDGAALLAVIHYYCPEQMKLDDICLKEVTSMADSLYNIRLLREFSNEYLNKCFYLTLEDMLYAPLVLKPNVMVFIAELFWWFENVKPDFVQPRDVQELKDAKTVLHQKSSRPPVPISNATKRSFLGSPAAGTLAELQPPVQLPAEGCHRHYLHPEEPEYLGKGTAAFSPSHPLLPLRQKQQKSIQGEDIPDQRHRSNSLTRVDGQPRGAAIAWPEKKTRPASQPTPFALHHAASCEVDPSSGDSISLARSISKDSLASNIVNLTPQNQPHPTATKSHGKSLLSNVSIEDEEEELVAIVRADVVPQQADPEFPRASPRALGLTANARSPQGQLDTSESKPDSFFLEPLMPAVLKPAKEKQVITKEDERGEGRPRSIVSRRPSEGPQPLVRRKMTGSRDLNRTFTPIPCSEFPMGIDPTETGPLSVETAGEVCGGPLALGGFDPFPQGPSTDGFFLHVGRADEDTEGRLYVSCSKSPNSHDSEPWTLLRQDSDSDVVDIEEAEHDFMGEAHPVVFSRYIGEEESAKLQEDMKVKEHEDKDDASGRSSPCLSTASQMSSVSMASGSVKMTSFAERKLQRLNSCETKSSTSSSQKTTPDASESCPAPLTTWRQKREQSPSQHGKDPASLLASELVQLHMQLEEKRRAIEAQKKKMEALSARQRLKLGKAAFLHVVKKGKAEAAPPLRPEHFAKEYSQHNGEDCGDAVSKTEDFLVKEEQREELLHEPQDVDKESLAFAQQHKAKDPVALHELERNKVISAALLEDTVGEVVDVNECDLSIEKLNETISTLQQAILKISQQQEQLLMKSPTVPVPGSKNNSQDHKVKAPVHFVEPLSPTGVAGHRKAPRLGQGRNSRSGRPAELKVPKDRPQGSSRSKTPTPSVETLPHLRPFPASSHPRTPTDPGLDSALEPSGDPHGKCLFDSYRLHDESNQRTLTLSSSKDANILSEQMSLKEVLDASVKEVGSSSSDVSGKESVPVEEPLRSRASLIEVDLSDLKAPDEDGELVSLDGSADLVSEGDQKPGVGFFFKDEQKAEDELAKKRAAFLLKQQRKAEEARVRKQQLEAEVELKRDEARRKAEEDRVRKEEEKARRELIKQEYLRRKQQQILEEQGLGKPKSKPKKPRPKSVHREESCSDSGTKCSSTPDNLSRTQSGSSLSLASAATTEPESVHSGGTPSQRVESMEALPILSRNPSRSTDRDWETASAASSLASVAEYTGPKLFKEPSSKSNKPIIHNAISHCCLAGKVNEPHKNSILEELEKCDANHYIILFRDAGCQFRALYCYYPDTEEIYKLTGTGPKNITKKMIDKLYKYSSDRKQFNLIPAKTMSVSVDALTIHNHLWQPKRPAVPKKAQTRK
active: [14] -0.466
inactive: [1] -0.019 | [2] -0.05 | [3] 0.043 | [4] -0.061 | [5] -0.144 | [6] -0.055 | [7] 0.091 | [8] -0.021 | [9] -0.132 | [10] -0.005 | [11] 0.124 | [12] -0.048 | [13] -0.172 | [15] -0.29 | [16] -0.078 | [17] 0.045 | [18] 0.064 | [19] -0.028 | [20] -0.013

COX20 isoform 2 (UniProt Q5RI15)
Chain of UniProt Q5RI15 (Q5RI15 whole entry, looked up): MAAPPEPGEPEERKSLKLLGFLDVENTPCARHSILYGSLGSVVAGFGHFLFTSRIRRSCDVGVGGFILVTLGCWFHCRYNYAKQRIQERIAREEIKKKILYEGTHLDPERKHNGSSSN
inactive: [1] -0.072 | [2] -0.241 | [3] 0.017 | [4] 0.012 | [5] 0.049 | [6] 0.009 | [7] -0.044 | [8] 0.023 | [9] -0.069 | [10] -0.092 | [11] -0.02 | [12] -0.016 | [14] -0.029 | [15] -0.036 | [16] -0.116 | [17] 0.027 | [18] -0.034 | [19] -0.004 | [20] 0.016
active: [13] 0.363

CDK5RAP1 (UniProt Q96SZ6)
Chain of UniProt Q96SZ6 (Q96SZ6 whole entry, looked up): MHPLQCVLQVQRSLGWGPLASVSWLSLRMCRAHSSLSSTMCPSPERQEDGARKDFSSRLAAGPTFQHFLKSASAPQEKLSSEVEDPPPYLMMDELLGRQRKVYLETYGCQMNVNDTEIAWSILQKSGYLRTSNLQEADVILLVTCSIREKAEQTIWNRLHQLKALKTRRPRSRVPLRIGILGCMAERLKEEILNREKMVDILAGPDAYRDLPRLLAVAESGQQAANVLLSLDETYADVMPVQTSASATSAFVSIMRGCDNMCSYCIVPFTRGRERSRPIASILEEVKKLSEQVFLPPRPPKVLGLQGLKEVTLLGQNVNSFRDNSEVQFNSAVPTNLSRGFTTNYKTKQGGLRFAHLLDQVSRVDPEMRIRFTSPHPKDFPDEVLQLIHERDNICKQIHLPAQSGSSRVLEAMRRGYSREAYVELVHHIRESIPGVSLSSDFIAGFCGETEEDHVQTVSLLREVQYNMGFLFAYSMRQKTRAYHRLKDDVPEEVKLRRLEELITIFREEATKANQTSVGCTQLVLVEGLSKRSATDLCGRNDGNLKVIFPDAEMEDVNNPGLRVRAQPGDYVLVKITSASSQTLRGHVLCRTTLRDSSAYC
inactive: [1] -0.052 | [2] -0.058 | [3] 0 | [4] -0.008 | [5] 0.175 | [6] -0.006 | [7] 0.044 | [8] 0.017 | [9] 0.031 | [10] -0.03 | [11] -0.107 | [12] 0.047 | [13] -0.114 | [14] 0.199 | [15] -0.008 | [16] -0.089 | [17] -0.055 | [18] 0.06 | [19] -0.023 | [20] -0.031

CSNK1A1 (UniProt P48729)
inactive: [1] -0.044 | [2] -0.156 | [3] -0.106 | [4] -0.008 | [5] 0.011 | [6] 0.033 | [7] -0.118 | [8] -0.055 | [9] 0.022 | [10] -0.086 | [11] -0.067 | [12] -0.001 | [13] 0.031 | [14] 0.019 | [15] 0.023 | [16] -0.087 | [17] 0.016 | [18] 0.048 | [19] 0.243 | [20] -0.084

CS (UniProt O75390)
Chain of UniProt O75390 (O75390 whole entry, looked up): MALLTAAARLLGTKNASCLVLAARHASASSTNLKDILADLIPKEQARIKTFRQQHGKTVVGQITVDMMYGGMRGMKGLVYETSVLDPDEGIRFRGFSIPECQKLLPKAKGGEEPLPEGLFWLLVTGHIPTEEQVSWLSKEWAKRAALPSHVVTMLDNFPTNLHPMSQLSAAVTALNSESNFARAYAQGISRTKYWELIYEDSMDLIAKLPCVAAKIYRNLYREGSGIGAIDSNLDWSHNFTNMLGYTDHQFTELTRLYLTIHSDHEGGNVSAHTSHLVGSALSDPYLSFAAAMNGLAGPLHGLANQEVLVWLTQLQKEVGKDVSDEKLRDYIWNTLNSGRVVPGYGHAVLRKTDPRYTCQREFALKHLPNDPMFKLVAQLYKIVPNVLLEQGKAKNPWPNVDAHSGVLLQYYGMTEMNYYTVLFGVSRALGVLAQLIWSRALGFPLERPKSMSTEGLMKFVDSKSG
inactive: [1] 0.013 | [2] -0.061 | [3] 0.011 | [4] -0.051 | [5] -0.131 | [6] -0.097 | [7] 0.075 | [8] 0.083 | [9] -0.033 | [10] 0.015 | [11] -0.024 | [12] -0.087 | [13] -0.187 | [14] 0.007 | [15] 0.001 | [16] 0.064 | [17] 0.012 | [18] -0.039 | [19] 0.003 | [20] -0.068

CA8 (UniProt P35219)
inactive: [1] -0.042 | [2] 0.079 | [3] 0.006 | [4] -0.017 | [5] -0.187 | [6] -0.01 | [7] 0.083 | [8] -0.063 | [9] -0.064 | [10] 0.06 | [11] 0.035 | [12] -0.069 | [13] -0.167 | [14] -0.058 | [15] 0.049 | [16] 0.025 | [17] 0.108 | [18] 0.029 | [19] -0.142 | [20] -0.027
